The source made the active and inactive calls. The calls were made as follows: active = hit-call score of the fitted dose curve at least 0.9, where 1 is the maximum; inactive = score below 0.9.
Tests used:
Conditions in all cases: mRNA level, 48 h; actives raise or lower the signal
[1] = read-out: Ezrin (EZR), EZR (gene 7430); assay: LTEA_HepaRG_EZR: Life Technologies and Expression Analysis (LTEA) Assay for Ezrin (EZR) using HepaRG (AID 2283491)
Description: It is a marker of Cellular remodeling.Data from the assay component LTEA_HepaRG_EZR was analyzed into 1 endpoint. This assay endpoint, LTEA_HepaRG_EZR, was analyzed with bidirectional fitting relative to DMSO as the negative control and baseline of activity. Using a type of inducible reporter, measures of mRNA induction for gain or loss-of-signal activity can be used to understand regulation of transcription factor activity. To generalize the intended target to other relatable targets, this assay endpoint is annotated to the membrane protein intended target family, where the subfamily is Cellular remodeling.
A total of 1060 chemcials from the ToxCast library were tested in eight-point concentration-response experiments. Cell culture and cytotoxicity assays were conducted at Thermo Fisher Scientific's Custom Services facility (Madison, WI). A single lot of human HepaRG cells (Thermo Fisher Scientific, Frederick, MD) was used for the cell culture experiments. 96-well format collagen type I coated plates of human HepaRG cells were prepared using established methods. […] Fluidigm's 96.96 Dynamic ArrayTM (Fluidigm, Amsterdam, the Netherlands) technology was used for gene expression analyses by quantitative reverse transcription polymerase chain reaction (qRT-PCR, performed by Quintiles/Expression Analysis, Durham, NC)89. […]

[2] = read-out: Cytochrome P450 3A7 (Homo sapiens) (UniProt P24462); assay: LTEA_HepaRG_CYP3A7: Life Technologies and Expression Analysis (LTEA) Assay for CYP3A7 using HepaRG (AID 2283492)
Procedure, shortened: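 HepaRG cells plated 48 h, then dosed in serum-free induction medium for 48 h at 8 concentrations (top 100 uM, half-log steps, 0.5% DMSO). CYP3A7 mRNA by qRT-PCR, normalised to ACTB/GAPDH/POLR2A; bidirectional fit versus DMSO.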

[3] = read-out: CYP3A5 (gene 1577); assay: LTEA_HepaRG_CYP3A5: Life Technologies and Expression Analysis (LTEA) Assay for CYP3A5 using HepaRG (AID 2283493)
Procedure, shortened: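 mRNA levels were quantified by qRT-PCR on Fluidigm arrays and normalized to three housekeeping genes. Differentiated HepaRG cells received 48 h exposure (top 100 uM, half-log steps, 0.5% DMSO vehicle, duplicate); bidirectional fitting versus DMSO.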

[4] = read-out: Fatty Acid-Binding Protein 1 (FABP1), FABP1 (gene 2168); assay: LTEA_HepaRG_FABP1: Life Technologies and Expression Analysis (LTEA) Assay for Fatty Acid-Binding Protein 1 (FABP1) using HepaRG (AID 2283494)
Procedure, shortened: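 qRT-PCR readout of FABP1 transcript (normalized to three housekeeping genes) after 48 h chemical exposure of HepaRG cells; eight concentrations, half-log steps, max 100 uM, 0.5% DMSO vehicle; gain or loss fitted relative to DMSO baseline.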

[5] = read-out: Cytochrome P450 4A22 (Homo sapiens) (UniProt Q5TCH4); assay: LTEA_HepaRG_CYP4A22: Life Technologies and Expression Analysis (LTEA) Assay for Cytochrome P450 4A22 (CYP4A22) using HepaRG (AID 2283495)
Procedure, shortened: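 qRT-PCR of CYP4A22 mRNA (Fluidigm TaqMan, normalized to three housekeeping genes) after 48 h chemical exposure of HepaRG cells; 8-point half-log series, top 100 uM, 0.5% DMSO vehicle. Bidirectional curve fitting vs DMSO baseline.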

[6] = read-out: Cytochrome P450 7A1 (Homo sapiens) (UniProt P22680); assay: LTEA_HepaRG_CYP7A1: Life Technologies and Expression Analysis (LTEA) Assay for Cytochrome P450 7A1 (CYP7A1) using HepaRG (AID 2283496)
Procedure, shortened: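 HepaRG, 48 h exposure, 8-pt half-log series from 100 uM, 0.5% DMSO vehicle, duplicates. Readout: TaqMan qRT-PCR mRNA vs three housekeeping genes; bidirectional curve fit against DMSO baseline.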

[7] = read-out: Glutathione S-Transferase (GSTA2), GSTA2 (gene 2939); assay: LTEA_HepaRG_GSTA2: Life Technologies and Expression Analysis (LTEA) Assay for Glutathione S-Transferase (GSTA2) using HepaRG (AID 2283497)
Description: LTEA_HepaRG is a cell based, multiplexed-readout assay that uses HepaRG, a human liver cell line, with measurements taken at 48 hours after chemical dosing on a 96-well plate.LTEA_HepaRG_GSTA2 is one of 102 assay component(s) measured in the LTEA HepaRG cell culture assay. It is a marker of Oxidative Stress.Data from the assay component LTEA_HepaRG_GSTA2 was analyzed into 1 endpoint. This assay endpoint, LTEA_HepaRG_GSTA2, was analyzed with bidirectional fitting relative to DMSO as the negative control and baseline of activity. Using a type of inducible reporter, measures of mRNA induction for gain or loss-of-signal activity can be used to understand regulation of transcription factor activity. To generalize the intended target to other relatable targets, this assay endpoint is annotated to the transferase intended target family, where the subfamily is alkyl and aryl transferase.
A total of 1060 chemcials from the ToxCast library were tested in eight-point concentration-response experiments. Cell culture and cytotoxicity assays were conducted at Thermo Fisher Scientific's Custom Services facility (Madison, WI). […] Fluidigm's 96.96 Dynamic ArrayTM (Fluidigm, Amsterdam, the Netherlands) technology was used for gene expression analyses by quantitative reverse transcription polymerase chain reaction (qRT-PCR, performed by Quintiles/Expression Analysis, Durham, NC)89. […]

[8] = read-out: Glutamate-cysteine ligase catalytic (GCLC), GCLC (gene 2729); assay: LTEA_HepaRG_GCLC: Life Technologies and Expression Analysis (LTEA) Assay for Glutamate-cysteine ligase catalytic (GCLC) using HepaRG (AID 2283498)
Procedure, shortened: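 HepaRG, 48 h exposure, 8-pt half-log series from 100 uM, 0.5% DMSO vehicle; TaqMan qRT-PCR for GCLC mRNA, housekeeping-normalized; bidirectional curve fit vs DMSO baseline.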

[9] = read-out: growth arrest and DNA damage 45 (GADD45G), GADD45G (gene 10912); assay: LTEA_HepaRG_GADD45G: Life Technologies and Expression Analysis (LTEA) Assay for growth arrest and DNA damage 45 (GADD45G) using HepaRG (AID 2283499)
Procedure, shortened: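 Differentiated human HepaRG cells in serum-free induction medium were exposed for 48 h to 8 half-log concentrations up to 100 uM in 0.5% DMSO, in duplicate. GADD45G mRNA was measured by TaqMan qRT-PCR, normalised to ACTB, GAPDH and POLR2A, and fitted bidirectionally against DMSO.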

[10] = read-out: Glutamate-cysteine ligase regulatory (GCLM), GCLM (gene 2730); assay: LTEA_HepaRG_GCLM: Life Technologies and Expression Analysis (LTEA) Assay for Glutamate-cysteine ligase regulatory (GCLM) using HepaRG (AID 2283500)
Procedure, shortened: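 GCLM expression quantified by qRT-PCR, normalized to three housekeeping genes, after 48 h chemical treatment of HepaRG cells in duplicate at 8 concentrations (top 100 uM, half-log steps, 0.5% DMSO). Changes fitted both directions against vehicle.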

Measured: outcome

Chain of Cytochrome P450 3A7 (Homo sapiens) (P24462 whole entry, looked up): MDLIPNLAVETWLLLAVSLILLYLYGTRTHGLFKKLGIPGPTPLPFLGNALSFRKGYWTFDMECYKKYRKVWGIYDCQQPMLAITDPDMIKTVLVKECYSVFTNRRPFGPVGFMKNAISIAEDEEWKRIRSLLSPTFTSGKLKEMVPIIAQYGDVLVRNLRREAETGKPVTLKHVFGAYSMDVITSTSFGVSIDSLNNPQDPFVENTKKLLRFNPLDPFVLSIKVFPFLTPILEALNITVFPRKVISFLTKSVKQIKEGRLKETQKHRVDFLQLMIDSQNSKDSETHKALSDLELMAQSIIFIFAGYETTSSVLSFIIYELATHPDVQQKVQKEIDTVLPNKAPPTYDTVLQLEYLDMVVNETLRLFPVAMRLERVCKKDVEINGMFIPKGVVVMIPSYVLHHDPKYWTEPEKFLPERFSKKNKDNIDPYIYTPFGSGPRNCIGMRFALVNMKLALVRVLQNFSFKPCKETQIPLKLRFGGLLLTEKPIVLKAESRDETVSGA

O=C(O)c1ccc([N+](=O)[O-])cc1
inactive: all assays above

From PubChem BioAssay (EPA / NIEHS)
